# According to PMC11062922 (Nature Chemical Biology, 2023):
# Where two headings read alike, the source gives them in different places.
# Tests used:
# Parameters in all cases: species or system human, MV4-11 + K-562 + COLO205 + SK-N-BE2 + OVCAR-8
# CAMKK2 = settings: read-out: apparent Kd, compound concentrations: 100 nM and 1000 nM (sheet 'Samples'), n = 1
# JAK1 = settings: read-out: apparent Kd, n = 1
# LATS1 = settings: read-out: apparent Kd, compound concentrations: 100 nM and 1000 nM (sheet 'Samples'), n = 1
# MARK2 = settings: read-out: apparent Kd, compound concentrations: 100 nM and 1000 nM (sheet 'Samples'), n = 1
# MARK3 = settings: read-out: apparent Kd, compound concentrations: 100 nM and 1000 nM (sheet 'Samples'), n = 1
# PRKACB = settings: read-out: apparent Kd, n = 1
# RPS6KA3 = settings: read-out: apparent Kd, compound concentrations: 100 nM and 1000 nM (sheet 'Samples'), n = 1
# TBK1 = settings: read-out: apparent Kd, compound concentrations: 100 nM and 1000 nM (sheet 'Samples'), n = 1
# IRAK4 = settings: read-out: apparent Kd, compound concentrations: 100 nM and 1000 nM (sheet 'Samples'), n = 1
# MAP3K6 = settings: read-out: apparent Kd, compound concentrations: 100 nM and 1000 nM (sheet 'Samples'), n = 1
# MTHFD1 = settings: read-out: apparent Kd, n = 1
# PRKDC = settings: read-out: apparent Kd; compound concentrations:100 nM and 1000 nM (sheet 'Samples'); n = 1
# T10 = system: T1, T10; settings: read-out: apparent Kd; compound concentrations:100 nM and 1000 nM (sheet 'Samples'); n = 1
# T1 construct: gene NAT10
# MAPK7 = settings: read-out: apparent Kd, compound concentrations: 100 nM and 1000 nM (sheet 'Samples'), n = 1
# DYNC1LI1 = settings: read-out: apparent Kd, compound concentrations: 100 nM and 1000 nM (sheet 'Samples'), n = 1
# AGK = settings: read-out: apparent Kd, n = 1
# NEK3 = settings: read-out: apparent Kd, compound concentrations: 100 nM and 1000 nM (sheet 'Samples'), n = 1
# PKN2 = settings: read-out: apparent Kd, n = 1
# ARAF = settings: read-out: apparent Kd, compound concentrations: 100 nM and 1000 nM (sheet 'Samples'), n = 1
# CAMK4 = settings: read-out: apparent Kd, n = 1
# [1] = compound concentrations:100 nM and 1000 nM (sheet 'Samples')
smiles,measurement,setting,value
O=C1N=C(NCc2cccs2)SC1Cc1ccc2ncccc2c1 (stereo not shown) [RO4629078-000],potency estimated from few doses,CAMKK2; CATDS: 1.0556199661625101E-2,0.586 µM
same,potency estimated from few doses,"JAK1; compound concentrations: 100 nM and 1000 nM (sheet 'Samples'), CATDS: 8.4918440228529003E-3",1.06 µM
same,potency estimated from few doses,LATS1; CATDS: 8.7867541844469099E-3,0.953 µM
same,potency estimated from few doses,MARK2; CATDS: 7.7790140637755802E-3,1.43 µM
same,potency estimated from few doses,MARK3; CATDS: 8.2190831573709308E-3,1.18 µM
same,potency estimated from few doses,"PRKACB; compound concentrations: 100 nM and 1000 nM (sheet 'Samples'), CATDS: 8.4250069561530305E-3",1.08 µM
same,potency estimated from few doses,RPS6KA3; CATDS: 8.4062550540876194E-3,1.09 µM
same,potency estimated from few doses,TBK1; CATDS: 7.6855251717376097E-3,1.49 µM
Cl.O=C1N=C(NCc2ccccn2)S/C1=C\c1ccc2ncccc2c1 [RO4874953-001],potency estimated from few doses,IRAK4; CATDS: 7.1454413714057002E-2,1.93 µM
CNC1=NC(=O)/C(=C/c2ccc3ncccc3c2)S1 [RO4595949-000],potency estimated from few doses,MAP3K6; CATDS: 5.3158736559022798E-2,1.51 µM
O=C1N=C(NCCc2ccccn2)S/C1=C\c1ccc2ncccc2c1 [RO4508346-000],potency estimated from few doses,"MTHFD1; compound concentrations: 100 nM and 1000 nM (sheet 'Samples'), CATDS: 6.5916651027534801E-2",1.98 µM
Cc1cccc(-c2cc(-c3c[nH]nc3-c3ccccn3)ccn2)c1 [GW679395X],potency estimated from few doses,PRKDC,1.13 µM
same,potency estimated from few doses,T10,1.94 µM
CN1C(=O)c2ccccc2N(C)c2nc(Nc3cnn(C4CCNCC4)c3)ncc21 [XMD-17-51],potency estimated from few doses,MAPK7; CATDS: 3.6148838376291702E-2,0.101 µM
same,potency estimated from few doses,MARK2; CATDS: 1.3481113896194E-2,2.05 µM
same,potency estimated from few doses,MARK3; CATDS: 1.4488422936038499E-2,1.43 µM
COc1cccc(-n2ncc3c(N/N=C/c4ccc(C(=O)NCCN(C)C)cc4)ncnc32)c1.Cl [GW784307A],potency estimated from few doses,CAMKK2; CATDS: 2.5303732707076199E-2,2.12 µM
COc1cc(Nc2nccc(N3CCC(NC(=O)C4COc5ccccc5O4)C3)n2)cc(OC)c1OC (stereo not shown) [GSK1379761A],potency estimated from few doses,DYNC1LI1; CATDS: 0.20239822738500499,2.02 µM
Cl.Cl.Cl.c1ccc(Oc2ccc(Nc3ccnc4cc(-c5ccc(CN6CCNCC6)o5)ccc34)cc2)nc1.c1ccc(Oc2ccc(Nc3ccnc4cc(-c5ccc(CN6CCNCC6)o5)ccc34)cc2)nc1 [GW567142A],potency estimated from few doses,"AGK; compound concentrations: 100 nM and 1000 nM (sheet 'Samples'), CATDS: 1.95822774177494E-2",1.23 µM
same,potency estimated from few doses,MAPK7; CATDS: 1.6423654132294602E-2,2.37 µM
same,potency estimated from few doses,NEK3; CATDS: 1.7301178546407801E-2,1.91 µM
same,potency estimated from few doses,"PKN2; compound concentrations: 100 nM and 1000 nM (sheet 'Samples'), CATDS: 1.6443566928173701E-2",2.35 µM
CNC(=O)c1ccccc1Nc1nc(Nc2cccc(CS(C)(=O)=O)c2)ncc1C.O=CO [GSK1520489A],potency estimated from few doses,IRAK4; CATDS: 9.4049632429945695E-3,1.87 µM
same,potency estimated from few doses,LATS1; CATDS: 9.9587793654228995E-3,1.34 µM
same,potency estimated from few doses,RPS6KA3; CATDS: 1.12432401151655E-2,0.768 µM
same,potency estimated from few doses,TBK1; CATDS: 1.25946113140399E-2,0.504 µM
CC(C)c1nc(-c2cccc(NS(=O)(=O)c3c(F)cccc3F)c2F)c(-c2ccnc(Nc3ccc(N4CCOCC4)nc3)n2)s1 [GSK2008607A],potency estimated from few doses,ARAF; CATDS: 1.81049419419274E-2,2.03 µM
CC(=O)N1CCN(c2ccc(Nc3nccc(-c4sc(C(C)C)nc4-c4cccc(NS(=O)(=O)c5ccccc5)c4)n3)cn2)CC1 [GSK1645872A],potency estimated from few doses,ARAF; CATDS: 2.3399978491415799E-2,1.56 µM
CN1CCN(Cc2ccc(-c3ccc4c(Nc5ccc(Oc6ccccn6)cc5)ccnc4c3)o2)CC1 [GW567140X],potency estimated from few doses,"CAMK4; compound concentrations: 100 nM and 1000 nM (sheet 'Samples'), CATDS: 3.2094924147275203E-2",2 µM
O=S(=O)(CCOCc1ccc(-c2ccc3ncnc(Nc4ccc(OCc5cccc(F)c5)c(Cl)c4)c3c2)o1)c1ccccc1 [GW615311X],potency estimated from few doses,MAP3K6; CATDS: 2.8394321566467099E-2,1.31 µM
same,potency estimated from few doses,NEK3; CATDS: 2.1900299581920201E-2,2.46 µM
Fc1ccc(-c2c(-c3ccncc3)[nH]c3nccnc23)cc1 [RO1155697-000],potency estimated from few doses,AGK; [1],1.64 µM
same,potency estimated from few doses,CAMK4; [1],1.55 µM
Nc1nc(N)c2nc(-c3ccccc3)[nH]c2n1 [SKF-12778],potency estimated from few doses,JAK1; [1],0.953 µM
same,potency estimated from few doses,PRKACB; [1],1.79 µM
same,potency estimated from few doses,PRKDC,0.716 µM
same,potency estimated from few doses,T10,1.13 µM
Fc1cccc(COc2ccc(Nc3ncncc3C#Cc3ccccc3)cc2Cl)c1 [GW651576X],potency estimated from few doses,DYNC1LI1; CATDS: 4.5527640720115801E-2,2.22 µM
Nc1c(C(=O)c2ccccc2)cnn1-c1ccc(F)cc1 [RO1151246-000],potency estimated from few doses,PKN2; [1],1.91 µM
COc1cc(F)c(F)c(F)c1C(=O)c1cnc(NC2CCN(S(C)(=O)=O)CC2)nc1N [RO4600703-000],potency estimated from few doses,MTHFD1; [1],1.3 µM
